Screens as filed in PubChem.
Anthrax LF inh2: blocks Bacillus anthracis lethal factor protease; P15917; multiplex microsphere protease cleavage assay, LF; inhibition, % at 10 µM; 0.12% of 360,000 active; AID 588501; further: plate controls were buffer without enzyme for full effect and enzyme alone for no effect
FBA Mtb inh: inhibitors of M. tuberculosis fructose-bisphosphate aldolase; P9WQA3; purified M. tuberculosis FBA, fluorescence read-out; inhibition, % at 1 µM; 2.3% of 360,000 active; in the data active means inhibition above about 27%;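 further: 0% = vehicle and 100% = reference inhibitor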
Target sequence (P9WQA3 whole entry, looked up): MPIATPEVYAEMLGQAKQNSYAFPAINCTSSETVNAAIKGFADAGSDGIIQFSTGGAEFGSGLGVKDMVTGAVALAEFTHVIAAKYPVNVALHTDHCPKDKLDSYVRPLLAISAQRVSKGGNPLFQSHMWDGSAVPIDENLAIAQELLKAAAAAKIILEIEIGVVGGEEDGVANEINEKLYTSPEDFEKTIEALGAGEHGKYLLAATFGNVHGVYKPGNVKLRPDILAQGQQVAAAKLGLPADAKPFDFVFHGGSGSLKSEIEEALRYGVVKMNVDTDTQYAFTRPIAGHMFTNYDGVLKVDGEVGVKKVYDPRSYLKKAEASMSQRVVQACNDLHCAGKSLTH
BoNT-A LC inh2: BoNT A light chain protease inhibition; multiplex microsphere protease substrate cleavage, flow cytometry; inhibition, % at 10 µM; 0.17% of 360,000 active; AID 588499; further: plate controls were buffer without enzyme for full effect and enzyme alone for no effect
Bead autofluor: compound fluorescence in toxin protease inhibitor counterscreen; compound autofluorescence counterscreen, microsphere flow cytometry; active compounds read high; fluorescence intensity (test concentration not listed); 3.1% of 360,000 active; AID 624483; in the data active means fluorescence intensity above about 16000; inconclusive means no clear call, values can overlap the other calls
GDH-TPI inh: GDH-TPI coupled enzyme inhibition counter-screen. inhibition, % at 4.8 µM. AID 588335. 1.2% of 360,000 active. GDH-TPI coupled enzyme counterscreen, NADH absorbance; in the data active means inhibition above about 30%;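 further: 0% = DMSO wells and 100% = wells lacking the enzyme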
BoNT F protease: inhibitors of Botulinum neurotoxin F light chain protease; Multiplex microsphere protease cleavage assay, flow cytometry; 0.22% of 360,000 active; inhibition, % at 10 µM; in the data active means inhibition above about 35%, passing the limit was not always enough; inconclusive means no clear call, values can overlap the other calls; further: plate controls were buffer without enzyme for full effect and enzyme alone for no effect
* hit, by the source's call; ? = inconclusive; nt = no result given; + = active, no number. Compounds with a hit are over-represented: about 6.6% of the library has one in this group of screens. Unless noted, no stated cut-off is given here; in the data, active means inhibition above about 30%; inconclusive means no clear call, values can overlap the other calls; inactive means below that.

SMILES	Anthrax LF inh2	FBA Mtb inh	BoNT-A LC inh2	Bead autofluor	GDH-TPI inh	BoNT F protease
Cc1cnc(C(=O)OCC(=O)NC(C)CCc2ccccc2)cn1 (stereo not drawn)	0.9	-1.0	0.2	2641	-8.4	2.0
CSCCC(NC(=O)c1ccccc1Br)C(=O)Nc1ccc(C)cc1 (stereo not drawn)	-1.4	1.4	-1.3	2220	-5.3	-8.6
CCOC(=O)Nc1c(C)n(C)n(-c2ccccc2)c1=O	-12.1	0.0	11.6	19722*	9.2	10.0
Cc1cc(C)n2nc3nc4c(cc3c2n1)CCCC4	1.7	+	?	19863*	26.6	6.4
COc1ccc(C(=O)/C=C/N2CCCCC2)cc1OC	-9.1	0.1	-0.4	6867	50.0*	-6.1
O=C(N/N=C/c1cccc2ccccc12)c1cccc(F)c1	-2.6	-2.1	-0.8	5812	34.0*	3.6
COc1cccc(-c2nnc(Nc3nc4c(F)cccc4s3)o2)c1	3.3	133.7*	0.7	8251	59.3*	10.6
CNc1oc(-c2ccccc2Cl)nc1C#N	-1.1	12.1	-0.1	2418	8.4	5.6
Cn1c2ccccc2c(=O)c2c(=O)n(Cc3ccco3)c(-c3ccc(F)cc3)nc21	-10.5	0.7	-2.3	3159	20.0	?
Cc1cc2cc(C#N)c(N3CCOCC3)nc2cc1Cl	0.9	7.3	5.9	3657	3.3	-7.6
CNc1ccc(Cl)cc1S(=O)(=O)c1ccccc1[N+](=O)[O-]	-2.7	-0.2	-0.2	4275	nt	-4.2
COc1ccc(-c2cc3nc4n(c(=O)c3s2)CCC4)cc1	0.4	+	?	23433*	13.4	1.0
O=S(=O)(c1ccc(NC(=S)N/N=C/c2ccc(O)c(O)c2)cc1)N1CCOCC1	-3.1	-5.4	-1.1	4581	37.0*	-7.9
Cn1ncc2c(=O)[nH]cnc21	-0.4	-1.2	0.1	2545	6.7	0.0
Cc1cc(NC(=O)c2cc(-c3cccc(OCC(C)C)c3)nc3ccccc23)no1	-0.8	4.7	1.0	5785	0.0	4.5
Cc1ccccc1NC(=S)N(CCCN1CCOCC1)Cc1ccccn1	-0.1	1.7	4.7	2551	3.0	38.6*
Cc1ccc(C)c(N2C(=O)c3ccc(C(=O)Nc4ccccn4)cc3C2=O)c1	-3.4	-3.6	-0.3	3891	0.0	-1.3
Cc1ccccc1-n1c(SCC(=O)NCC2CCCO2)nc2c([nH]c3ccccc32)c1=O (stereo not drawn)	3.1	1.9	2.4	6347	7.0	-3.3
COc1ccc(N2CCN(C(CNC(=O)C(=O)NCCCn3ccnc3)c3ccco3)CC2)cc1 (stereo not drawn)	8.6	-2.2	-0.2	5650	-2.0	-2.5
O=C(N/N=C/c1cc([N+](=O)[O-])ccc1O)c1c[nH]c2ccccc12	-2.8	-4.8	-1.5	4837	39.2*	-6.6
Cc1ccc2c(C)c(C(=O)N3CCCC(C(N)=O)C3)oc2c1C (stereo not drawn)	-0.5	-2.0	1.4	5343	5.5	5.2
CCC1(C)Cc2ccccc2-c2nc(NCCO)[nH]c(=O)c21 (stereo not drawn)	-3.2	170.6*	0.0	2495	16.3	3.9
NC(=O)c1cn(C2CCCCC2)c2ccccc2c1=O	14.0	-0.1	-2.1	3613	-4.7	40.7*
N=c1c(C(=O)NCCc2ccccc2)cc2c(=O)n3ccccc3nc2n1CC1CCCO1 (stereo not drawn)	3.5	+	0.8	6396	9.5	5.2
CSc1ccccc1NC(=O)C1CCCO1 (stereo not drawn)	0.8	-2.2	1.9	22505*	2.1	1.5
SMILES	Anthrax LF inh2	FBA Mtb inh	BoNT-A LC inh2	Bead autofluor	GDH-TPI inh	BoNT F protease
O=C(c1cccs1)N1CCN(C(=O)C2CCCO2)CC1 (stereo not drawn)	2.4	-1.3	-0.4	19685*	5.6	-0.6
COc1c(/C=N/NC(=O)c2ccccc2O)c(CCN(C)C(C)=O)cc2c1OCO2	-2.3	-2.8	-1.5	2410	20.9	-5.3
COc1ccccc1-c1csc(C(NC(C)=O)c2ccc(F)c(F)c2)n1 (stereo not drawn)	-5.1	0.8	0.1	2850	7.5	1.5
CCC(C)(C)n1nnnc1C(c1cc2ccc(OC)cc2[nH]c1=O)N1CCc2ccccc21 (stereo not drawn)	5.8	4.8	?	17938*	22.5	-4.3
O=C(NCCOC(=O)c1ccccc1C(=O)OCCNC(=O)c1cccnc1)c1cccnc1	-11.9	-1.1	6.3	19258*	6.4	11.4
CN(CCOc1ccc(Cl)cc1)C(=O)c1ccc(S(=O)(=O)N2CCOCC2)cc1	0.4	4.8	-0.4	2692	6.3	3.0
COC(=O)[C@]12CCCCC=C1N(Cc1ccc(Cl)cc1Cl)C(=O)[C@H](CC(=O)N1CCSCC1)C2	-1.2	nt	-0.9	5365	nt	-11.9
Cc1ccc(NC(=O)C(C)N2C(=O)c3ccccc3C2=O)cc1S(=O)(=O)N1CCOCC1 (stereo not drawn)	-4.4	7.5	0.5	3100	-2.2	6.2
COCCCNC(=O)c1c(N)n(-c2ccc(S(N)(=O)=O)cc2)c2nc3ccccc3nc12	-3.7	+	3.1	7532	25.4	5.6
CCOC(=O)CCc1c(C)nc(-n2[nH]c(C)c(CCO)c2=O)[nH]c1=O	-2.7	-2.6	0.1	4340	1.9	-2.9
COc1ccc(/C(N)=N/OC(=O)CSc2ccc(C)cc2)cc1OC	-0.4	-2.3	-0.3	8261	3.8	-8.1
CC1CCc2c(sc3ncnc(SCC(=O)N(C)C4CCS(=O)(=O)C4)c23)C1 (stereo not drawn)	-0.3	2.0	-0.2	3744	11.7	2.6
CC1(C)CC(=O)C2=C(C1)N(c1ccccc1)C(=O)C2(O)C(F)(F)F (stereo not drawn)	-2.8	0.2	-0.8	10661	2.2	-4.4
COc1cccc(-c2ccc(=O)n(CC(=O)NCCN3CCOCC3)n2)c1	-1.8	-0.5	-4.8	25197*	6.4	-7.5
COc1cc(-c2cc3nc4ccccc4n3c(N)c2C#N)cc(OC)c1OC	-2.7	+	0.6	5296	9.3	-1.2
COc1ccc(CCNC(=O)CC2Nc3ccccc3NC2=O)cc1OC (stereo not drawn)	-3.2	2.9	-3.9	24834*	8.2	-6.2
Cc1c(NC(=O)c2ccc(C(=O)Nc3c(C)n(C)n(-c4ccccc4)c3=O)cc2)c(=O)n(-c2ccccc2)n1C	nt	3.2	nt	nt	15.7	nt
CCOC(=O)[C@]12CCCC=C1N(Cc1cccc3ccccc13)C(=O)[C@H](CC(=O)N1CCOCC1)C2	-7.4	nt	-0.6	4144	nt	-6.8
CC1Cc2ccccc2N1CC(=O)NC(=O)NCc1ccco1 (stereo not drawn)	11.1	0.3	15.5	17928*	-5.1	-9.8
Cn1c(=S)[nH]c2sc3c(c2c1=O)CCC(C(C)(C)C)C3 (stereo not drawn)	5.5	-1.2	0.4	2967	2.5	21.9
COc1ccc2c(C)cc(SCC(=O)NC3CCCC3)nc2c1	-8.5	1.0	-0.2	4171	20.7	0.9
CC(C)(C)c1ccccc1OCCCCCNCCO	-11.0	0.2	12.2	18177*	-1.9	10.2
COc1cccc(/C=N/n2c(CO)nc3ccccc32)c1OC	1.0	1.2	?	21345*	18.3	5.7
